From PubChem
KDM5B inh = inhibitors of human KDM5B histone demethylase | Q9UGL1 | KDM5B demethylase, FDH-coupled NADH fluorescence (FDH is formaldehyde dehydrogenase) | Potency, µM (highest dose often 57.7 µM), most hits filed as inhibitors | 220,000 compounds, 2.6% hits; active = well fitted inhibition curve with a large enough effect; note: nearly all actives have a fitted effect of over 70% in size
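Inhibition is measured as reduced NADH fluorescence generation from FDH coupling to formaldehyde release. Truncated KDM5BΔAP at 200 nM final acts on H3K4me3 peptide (12.5 µM in substrate mix) in pH 7.5 HEPES buffer with Tween-20, 30 min, room temperature.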
Of the large screens only hits and unclear results are named; the others gave an inactive call. This excerpt belongs to a sample that is enriched for hits.

O=C(COC(=O)c1cccnc1Nc1cccc(C(F)(F)F)c1)NCc1ccc2c(c1)OCO2	none
CCOC(=O)C(NC(C)=O)C(=O)OCC	none
CCN(CC)Cc1ccc(CNC(=O)c2ccc(Br)cc2F)cc1	none
CN(C)C(=O)c1c(F)cccc1F	none
COc1ccc(CN2CCCC3(CC(c4ccccn4)=NO3)C2)cc1 (stereo not drawn)	none
CC(=O)Nc1ccc(C(=O)N2CCN(C3CCNCC3)C(=O)C2)cc1	none
COc1ccc2cc(C(=O)N3CCC4(CC3)CC(C(=O)N3CCOCC3)N(C)C4)[nH]c2c1 (stereo not drawn)	KDM5B inh 25µM
O=C(Nc1nc(-c2ccc3ccccc3c2)cs1)c1ccc[n+]([O-])c1	none
CCOc1ccc(NC(=O)c2cnc(N3CCCC3)nc2C)cc1	none
Cc1nn(C)c(C)c1CCN(C)C(=O)C1CCCCC(=O)N1 (stereo not drawn)	none
CCc1nnc(C(=O)Nc2cccc(C(=O)N3CCOCC3)c2)s1	none
CCc1nnsc1C(=O)N(C)CCOc1ccc(C)cc1	none
COc1ccc(-c2cc(C(=O)NC3CC3)c3ccccc3n2)c(OC)c1	none
Cc1ccc(C(=O)NCCCn2ccnc2)cc1C	none
O=C(/C(Br)=C/Nc1ccc(Cl)c(Cl)c1)C(F)(F)F	none
Cc1cc(C)cc(NC2=N[C@H]3[C@@H](O)[C@H](O)C[C@H](C(=O)NCCN4CCCCC4)[C@H]3S2)c1	none
O=C(NCCc1ccc(F)cc1)c1cc(CN2CCOCC2)on1	none
c1ccc2oc(CN3Cc4[nH]cnc4C[C@H]3c3nc(-c4ccc5c(c4)OCO5)no3)cc2c1	KDM5B inh 35.5µM
Cn1c(=O)n([C@H]2CCCN(S(=O)(=O)Cc3ccccc3)C2)c2ncccc21	none
O=C(CCC[C@H]1NC[C@@H]2C[C@H]1CN(Cc1ccccc1)C2)NCc1ccccn1	none
CCCCCCCCCCCCSCCC(=O)O	none
O=C(O)c1ccc(-c2cc(Cl)cc(Cl)c2)s1	none
Brc1ccc(-c2ccnc3nc(C4CCCO4)nn23)s1 (stereo not drawn)	none
CCn1nccc1C(=O)NCC1Cn2cccc2C(=O)N1C (stereo not drawn)	none
Cn1ncc2c(NCc3ccc(F)cc3)ncnc21	none
O=C(COC(=O)c1cccs1)c1ccc(OC(=O)c2ccco2)cc1	none
CS(=O)(=O)c1ccc(CN2CCC[C@H]2c2nc(-c3ccnc(N4CCC(C(N)=O)CC4)c3)no2)cc1	KDM5B inh 28.2µM
Cc1cccc(NC(=O)COC(=O)Cn2cnc3c2c(=O)n(C)c(=O)n3C)c1	none
C[S+](=O)([O-])c1cccc(CN2CC(COc3ccccc3)C3(C2)CN(c2ccccc2)C3)c1 (stereo not drawn)	KDM5B inh 35µM
COCCCNC(=O)N[C@@H]1CN(c2ncccn2)C[C@H]1CN(C)C	KDM5B inh 31.6µM
Cc1c(C(=O)NCc2ccc(Cl)cc2)sc2nc3n(c(=O)c12)CCCC3	none
CCOc1cc(C(=O)OC(C)C(N)=O)ccc1OCC(C)C (stereo not drawn)	none
O=C(CCC(=O)c1cccs1)NCCC(=O)Nc1ccc(F)c(Cl)c1	none
COc1ccc(Cn2c3c(c(=O)n2Cc2ccccc2)CCN(C(=O)Cc2cccc(Cl)c2)C3)cc1	none
CC1CCN(CCCNC(=O)c2ccccc2C(F)(F)F)CC1	none
CCOc1ccc(C2CCCN2S(=O)(=O)Cc2ccc(F)cc2)cc1 (stereo not drawn)	none
O=C(Nc1ccc(Cl)cc1)c1c2c(nc3ccccc13)CCCC2	none
Cn1cc(-c2cnc3[nH]cc(CC(=O)NCc4cccc(F)c4)c3c2)cn1	KDM5B inh 31.6µM
Nc1nc(-c2cc3ccccc3o2)cs1	none
CCOCCCNC(=O)c1ccccc1Sc1ccccc1C#N	none
COc1ccc(Br)cc1CNC12CC3CC(CC(C3)C1)C2	none
COc1ccc(CCNC(=O)Cn2nnc(-c3cccc(C(F)(F)F)c3)n2)cc1OC	none
CN(Cc1ccccc1F)C(C(=O)NC1CC1)c1ccccc1 (stereo not drawn)	none
Cc1ccc(C(=O)NCc2ccc(N3CCN(C)CC3)nc2)o1	none
CCCCN(C)CCC(=O)Nc1cccc(Cl)c1	none
CSc1cccc(NC(=O)CCc2ncc(-c3ccccc3)o2)c1	none
COc1ccc(Nc2nc(N3CCOCC3)nc3c2cnn3C)cc1	none
O=C(Nc1ccc2ncnc(N3CCCCC3)c2c1)c1ccc(F)cc1	none
CC(C)CCNC(=O)CCc1c[nH]c2ccccc12	none
NC(=O)c1cccc(CN2CCCC23Cc2ccccc2N(C(=O)c2ccc(Cl)cc2)C3)c1 (stereo not drawn)	KDM5B inh 79µM
Cc1ccc(C)c(C(=O)NCc2nnc3cc(-c4nc(C(C)C)no4)ccn23)c1	KDM5B inh 14.1µM
CCOc1ccccc1Oc1coc2cc(OC(=O)c3ccc(F)cc3)ccc2c1=O	none
O=C(Cc1c[nH]c2ncc(-c3ccccc3)cc12)NCCCn1ccnc1	KDM5B inh 40µM
CNC1C2CC3CC(C2)CC1C3 (stereo not drawn)	none
O=C(c1cccs1)N1CCN(c2nnc3ccccn23)CC1	KDM5B inh 22.4µM
Cc1ccc(C(=O)N2CCC(C(NC(=O)c3cccs3)C(=O)NC3CC3)CC2)cc1 (stereo not drawn)	none
CC1CCN(Cc2ccc(C(=O)N[C@@H]3CCNC[C@H]3O)o2)CC1	none
Cc1cc(C)c(CNC(=O)c2cc(-c3ccccc3C)cc3c2OCCN3C(C)C)c(=O)[nH]1	KDM5B inh 32µM
Cc1noc(-c2cccc(OC3CN(C(=O)c4cccc5[nH]ccc45)C3)c2)n1	KDM5B inh 28µM
O=C(CCc1ccsc1)Nc1cccc(N2CCCC2=O)c1	none
COCCNC(=O)Cc1c[nH]c2ncc(-c3ccccc3)cc12	KDM5B inh 40µM
Cc1nn2c(c1-c1cccnc1N1CCOCC1)N(C(=O)c1ccc(Oc3ccccc3)cc1)CCC2	none
COc1cccc(CN2CCOC3CCN(CCCc4ccccc4)CC3C2=O)c1 (stereo not drawn)	none
O=C(NCCc1ccc(Cl)cc1)c1cc(-c2ccccc2)n[nH]1	none
O=C(Nc1ccc2oc(-c3cccnc3)nc2c1)c1cccc(I)c1	none
COc1ccc(C(=O)N(Cc2cc3cccc(C)c3[nH]c2=O)c2ccccc2)cc1	none
CC(Oc1ccc(Cl)cc1Cl)C(=O)NC(c1ccccc1)c1ccccc1 (stereo not drawn)	none
FC(F)(F)c1ccc2c(c1)nc1n2[C@@H](CNCc2c[nH]c3ccccc23)COC1	none
CN(C)c1cccc(NC(=O)Cc2c[nH]c3ncc(-c4cccnc4)cc23)c1	none
O=c1c2nc(-c3cccnc3)ccc2ncn1Cc1ccccc1	none
Cc1nnc2n1CCC(NC(=O)c1cnccn1)CC2 (stereo not drawn)	none
COc1ccc(C(=O)N[C@H]2CCN3C(=O)c4cc(Br)ccc4NC(=O)[C@@H]3C2)cc1	none
CCOc1ccccc1NC(=O)c1cc2c(N3CCSCC3)nc(C)cn2n1	KDM5B inh 28.2µM
O=C(c1nc(-c2ccc(F)cc2)c2ccccn12)N1CCOCC1	KDM5B inh 32µM
CCc1ccc(C(=O)NCc2ccnc(N3CCN(C)CC3)c2)o1	none
Cc1ccc(-n2cnc3cc(C(=O)NCCC4=CCCCC4)ccc32)c(C)c1	none
Cc1ccc(C(=O)NCCc2nnc3ccc(N4CCCC4)nn23)cc1	none
